Results on 29 sequences are retold here after paper PMC10726135, “HNF4α isoforms regulate the circadian balance between carbohydrate and lipid metabolism in the liver”.

Over roughly 18,000 sequences, “log2 normalized intensity” has its median near 0.39; the highest 2% begin near 6.6. What follows is part of a selection rich in the highest values, with near analogues and random picks from the rest.

The target in the assay is T1, HNF4alpha2 (COS-7 nuclear extract) (Homo sapiens, UniProt P41235 1-474).
T1 sequence: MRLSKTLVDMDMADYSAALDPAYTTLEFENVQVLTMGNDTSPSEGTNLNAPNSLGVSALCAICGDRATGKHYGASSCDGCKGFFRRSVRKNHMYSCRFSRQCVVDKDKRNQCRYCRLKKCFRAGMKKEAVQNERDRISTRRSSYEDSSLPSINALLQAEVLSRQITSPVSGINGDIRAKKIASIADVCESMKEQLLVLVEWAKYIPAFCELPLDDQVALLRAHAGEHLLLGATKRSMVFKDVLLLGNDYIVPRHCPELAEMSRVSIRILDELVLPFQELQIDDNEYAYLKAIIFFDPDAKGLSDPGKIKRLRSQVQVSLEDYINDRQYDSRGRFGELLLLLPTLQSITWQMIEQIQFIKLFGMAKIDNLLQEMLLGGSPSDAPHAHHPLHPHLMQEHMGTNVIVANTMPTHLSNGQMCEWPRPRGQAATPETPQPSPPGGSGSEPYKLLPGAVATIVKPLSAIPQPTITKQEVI
As to the kind of experiment: protein-binding microarray; COS-7 nuclear extract on double-stranded Agilent 4x180k PBM; binding buffer, salt, pH and temperature not given in the material; high values mean tight binding. Particulars: chain copies: 2; label: 3' end of strand 1 on the slide; dsDNA, one strand shown. The method, boiled down: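 Binding signal was defined as the normalized, background-corrected gProcessedSignal reported by Agilent software. It came from nuclear extracts of COS-7 cells transiently transfected with a human HNF4α isoform expression vector, applied to a custom Agilent SurePrint G3 4x180k array. That array held ~44,000 test sequences in quadruplicate as double-stranded ~60-nt oligonucleotides, and bound HNF4α was imaged at 2-µm resolution on an Agilent G2565CA scanner.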
For the sequence “CGGGTCAGCAGGGCACCGCCTCCACACCCCGCCTAGGGAGATTAGAGTATCGGTCGA”, the binding signal came to 1.59 log2 normalized intensity.
For the sequence “GACTTTGAACTTCATGTGTGGTGCAGATTCGCCTAGGGAGATTAGAGTATCGGTCGA”, the binding signal is 1.97 log2 normalized intensity.
To “CACACTGCAGCAAAACTTTAGGACTTTGAAGCCTAGGGAGATTAGAGTATCGGTCGA” belongs 3.31 log2 normalized intensity; to “GGCCTCCCCATCCTCATGACAGTACCTCTCGCCTAGGGAGATTAGAGTATCGGTCGA”, 2.32 log2 normalized intensity.
“GGACTTGATCCAGGGCAAAGGTCATAATTTGCCTAGGGAGATTAGAGTATCGGTCGA”: the binding signal is 6.98 log2 normalized intensity.
Regarding “CAATTAGAGCAAAGGTTACTGCAGAGAAGAGCCTAGGGAGATTAGAGTATCGGTCGA”, the binding signal is 1.54 log2 normalized intensity.
On to “AGAAATCCACACAGCACTGACCTTTGAGAGGCCTAGGGAGATTAGAGTATCGGTCGA”, for which the binding signal is 4.92 log2 normalized intensity.
Consider “TTTCATTCCACTGACTTGCAACCTTTGCCCGCCTAGGGAGATTAGAGTATCGGTCGA”, for which the binding signal came to 6.76 log2 normalized intensity.
With “CCCATCCGCAGTGGGAGAGCAAGGGTCAAGGCCTAGGGAGATTAGAGTATCGGTCGA”, the binding signal is 3.57 log2 normalized intensity.
For “GCTGTGCCGAGCCTGCAGGTGAATGGAAACGCCTAGGGAGATTAGAGTATCGGTCGA”, the binding signal was -0.549 log2 normalized intensity.
Under “GTTCTATGGGATGACCTTTGAGCAATAGGAGCCTAGGGAGATTAGAGTATCGGTCGA” stands 5.15 log2 normalized intensity; under “AGAAAACACAGAGATCTGATCAAAGGTCATGCCTAGGGAGATTAGAGTATCGGTCGA”, 5.9 log2 normalized intensity; under “ACGCCCCACCCCCTCCACCCCTGCCTTTCAGCCTAGGGAGATTAGAGTATCGGTCGA”, 6.39 log2 normalized intensity.
To “GTCTAGATGCTGGGCAGCTTGTGTGCGTTTGCCTAGGGAGATTAGAGTATCGGTCGA” belongs 1.56 log2 normalized intensity; to “GAATGACTTTGGGGAAATGACCTTTGTCCAGCCTAGGGAGATTAGAGTATCGGTCGA”, 8.8 log2 normalized intensity; to “AGCAATGTTTCTTGTCCAGGGACTTTGAACGCCTAGGGAGATTAGAGTATCGGTCGA”, 5.74 log2 normalized intensity.
With “TCTGCAAGGCAACTGACCTTTGGATCTGGGGCCTAGGGAGATTAGAGTATCGGTCGA”, the binding signal stood at 7.21 log2 normalized intensity.
On to “CTTTAACGACCTTTGGACTTGAATTATCCTGCCTAGGGAGATTAGAGTATCGGTCGA”, for which the binding signal amounted to 7.84 log2 normalized intensity.
As for “TCTGCAGCAGATGGCCAGCCTTTGGACTTTGCCTAGGGAGATTAGAGTATCGGTCGA”, the binding signal came out at 7.15 log2 normalized intensity.
To “TTCTTTTTGAAGCAAAGCCTTTGAGCAGATGCCTAGGGAGATTAGAGTATCGGTCGA” belongs 0.819 log2 normalized intensity.
For the sequence “GACCAGGTTGTGAGGGAGGGCACAGGCAACGCCTAGGGAGATTAGAGTATCGGTCGA”, the binding signal turned out to be -0.298 log2 normalized intensity.
As to “CACACACACACACATTGCAGTATGCCCCCCGCCTAGGGAGATTAGAGTATCGGTCGA”, the binding signal was determined as 5.1 log2 normalized intensity.
Take “GCCTGTCAGGCCCAGAAACACTGAACCTTGGCCTAGGGAGATTAGAGTATCGGTCGA”: the binding signal is 1.63 log2 normalized intensity.
Under “ACCATCCACGGATGCATGATTGCTCTCTACGCCTAGGGAGATTAGAGTATCGGTCGA” stands -0.932 log2 normalized intensity; under “TCAGTTTCATTGCACTTTGCCCTCTCTTCAGCCTAGGGAGATTAGAGTATCGGTCGA”, 6.57 log2 normalized intensity.
As to “AGCATTTTTGTATGCATAAGGCCTTGGACCGCCTAGGGAGATTAGAGTATCGGTCGA”, the binding signal came to 3.11 log2 normalized intensity.
For “GTGCCCTCATAAGAGACTTTGCCCTTTTTTGCCTAGGGAGATTAGAGTATCGGTCGA”, the binding signal was 5.63 log2 normalized intensity.
Regarding “GTCCGGCAGAGCTATGGAATTTTGGCCTTTGCCTAGGGAGATTAGAGTATCGGTCGA”, the binding signal came to 3.22 log2 normalized intensity.
Turning to “TCTTTTCTAAGATATTTGCATAGGCATTGTGCCTAGGGAGATTAGAGTATCGGTCGA”, the binding signal is 1.94 log2 normalized intensity.
